PglD inh – PglD (C. jejuni) enzyme inhibition; 360,000 tested, 0.098% active; inhibition, % at 12.5 µM; purified PglD enzyme, DTNB colorimetric CoA detection; in the data active = inhibition above about 16%, passing the limit was not always enough
PDI turbidity – blocks human protein disulfide isomerase activity; inhibition, % at 10 µM; PDI insulin aggregation turbidity, A650, 90 min; 350,000 tested, 0.052% active; AID 588391; P07237;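 active = mean inhibition across replicates of 30% or more, whatever share of single replicates reach that level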
NRP1-CendR mod – NRP-1/CendR interaction modulation; O14786; FAM-RPARPAR peptide binding to NRP-1, fluorescence polarization; inhibition, % at 25 µM; 360,000 tested, 0.85% active; AID 602438;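 active = inhibition or corrected inhibition above about 18%, plus a signal ratio from 0.5 to 1.5, limit read from the data, passing the limit was not always enough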
ARNT TACC3 PPI – disruptors of human ARNT/TACC3 interaction | Q9Y6A5 | AlphaScreen His-ARNT PAS-B/GST-TACC3 binding, luminescence; TACC3 fragment carries E629A point mutation | inhibition, % at 9.99 µM | 390,000 tested, 0.66% active | AID 623870;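 active = mean inhibition of replicates at least 50% and at least half of replicates each reaching 50%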;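 note: 0% = complete ARNT plus TACC3 wells and 100% = ARNT alone without TACC3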
ALR H2O2 inh – human ALR oxidase inhibition via reduced H2O2 | purified ALR, DTT oxidation, H2O2 HRP-luminol luminescence | P55789 | inhibition, % (test concentration not listed) | 290,000 tested, 3.8% active;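 active = mean replicate inhibition above about 79%, with every replicate also reaching it, limit read from the data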
ERp5 block – ERp5 (human) disulfide isomerase inhibition; AID 651711; ERp5 insulin aggregation, absorbance 650 nm, 90 min; inhibition, % at 9.99 µM; Q15084; 350,000 tested, 0.05% active;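 active = mean replicate inhibition above about 25%, with every replicate also reaching it, limit read from the data, passing the limit was not always enough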
Target sequence (Q15084 whole entry, looked up): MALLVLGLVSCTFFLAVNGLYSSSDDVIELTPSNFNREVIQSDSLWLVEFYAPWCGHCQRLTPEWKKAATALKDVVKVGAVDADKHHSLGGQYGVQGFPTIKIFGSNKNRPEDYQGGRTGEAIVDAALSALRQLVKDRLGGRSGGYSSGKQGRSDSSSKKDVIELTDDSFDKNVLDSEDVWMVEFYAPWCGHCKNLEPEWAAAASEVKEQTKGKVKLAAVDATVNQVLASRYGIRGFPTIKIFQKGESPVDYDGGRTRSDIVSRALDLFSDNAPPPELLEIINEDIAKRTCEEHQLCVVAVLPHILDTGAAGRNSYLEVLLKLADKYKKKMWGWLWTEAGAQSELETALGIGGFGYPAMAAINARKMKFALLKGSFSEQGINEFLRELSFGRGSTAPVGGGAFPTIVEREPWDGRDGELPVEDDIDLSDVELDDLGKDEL
The depositor's hits bear a star; . = no result shown. Shown is part of a subset that was picked to be rich in hits.

SMILES	PglD inh	PDI turbidity	NRP1-CendR mod	ARNT TACC3 PPI	ALR H2O2 inh	ERp5 block
S=c1nc(-c2csc3c2CCCC3)[nH][nH]1	.	-4	-21	1	99*	9
CCNC(=O)C[C@@H]1C=C[C@@H](NC(=O)C2CCOCC2)[C@H](CO)O1	-3	.	.	8	.	6
C[C@@H]1CN([C@H](C)CO)C(=O)c2cc(NC(=O)Nc3ccc(C(F)(F)F)cc3)ccc2O[C@@H](C)CCCCO[C@H]1CN(C)S(=O)(=O)c1ccccc1	1	.	.	-4	.	-6
COc1ccc2[nH]c(C(=O)O)c(NS(=O)(=O)c3ccc(Cl)s3)c2c1	6	0	4	11	99*	.
COc1ccc(NC(=O)Nc2cccc3c2O[C@H](CN(C)Cc2ccncc2)[C@H](C)CN([C@@H](C)CO)C3=O)cc1	22*	.	.	-15	.	3
COc1ccc(-c2csc(NC3=NCCCCC3)n2)cc1	.	16	4	0	98*	5
C[C@@H]1CN([C@H](C)CO)C(=O)c2cc(-c3ccncc3)cnc2O[C@@H]1CN(C)C(=O)NC1CCCC1	10	.	.	-6	.	10
Cc1csc(NC(C)c2nc3cc(C(F)(F)F)ccc3n2CCCO)n1 (centres undefined)	-6	-2	35*	2	32	4
Cc1oc2ccc(OCC(N)=O)cc2c1C(=O)OC(C)C	5	10	28*	11	.	.
O=C(c1ccc2c(c1)OCO2)N1CCN=C1SCc1cccnc1	-6	0	-7	-18	98*	3
CCOC(=O)CS(=O)(=O)c1nc(-c2ccccc2)cc(C(F)(F)F)n1	.	-6	-6	6	98*	.
Cc1nn(C)cc1-c1n[nH]c(=S)n1-c1ccc(Cl)cc1	-3	1	10	-8	-1	1
CC(C)N1C(=O)CCC1C(=O)N1CCCc2ccccc21 (centres undefined)	25*	3	8	13*	-4	.
O=C(O)c1ccc(N/N=C/C(Br)=C/c2ccccc2)cc1	-2	12	-16	18	98*	3
O=C(NC1CCCCC1)N[C@@H]1CC[C@@H](CCNS(=O)(=O)c2ccc(Cl)cc2)O[C@H]1CO	0	.	.	-3	.	-2
CC(C)n1cnc2cc(NCc3ccccn3)ccc21	-4	-1	-6	42	74	-1
Cc1nnc(SCC(=O)c2ccc(S(=O)(=O)N3CCOCC3)cc2)n1-c1ccccc1	0	1	-10	-32	94*	.
S=c1[nH]nc(-c2ccccn2)n1/N=C/c1ccc(Br)s1	.	0	5	99*	96*	.
O=C([C@H]1[C@H](CO)[C@H]2Cn3c(cccc3=O)[C@@H]1N2)N1CCc2ccccc2C1	3	.	.	-1	.	-1
C#CCOCCOCCOCCNc1nc(N2CCN(C(=O)[C@H](CCCCN)n3cc([C@@H](N)CO)nn3)CC2)nc(N2CCN(C(=O)[C@H](Cc3cc4ccccc4[nH]3)n3cc([C@@H](N)Cc4ccc(O)cc4)nn3)CC2)n1	.	.	.	.	-3	.
C[C@H](CO)N1C[C@H](C)[C@@H](CN(C)C(=O)C2CCOCC2)Oc2ncc(C3=CCCCC3)cc2C1=O	-1	.	.	-3	.	8
CN(C)c1ccc(CN2CCCC(O)C2)cc1 (centres undefined)	-4	-5	11	.	97*	.
CN1C(=S)SC(N(O)C(=O)Nc2cccc3ccccc23)C1(C)C (centres undefined)	0	1	31*	8	-4	.
O=C1CN(Cc2ccccc2)C[C@@H]2[C@H](c3ccc(-c4ccccc4)cc3)[C@H](CO)N12	.	.	.	.	.	2
CCOc1cc(/C=N/Nc2nc3ccccc3[nH]2)cc(Br)c1OCC(=O)N(C)C	3	-3	10	-4	98*	8
SMILES	PglD inh	PDI turbidity	NRP1-CendR mod	ARNT TACC3 PPI	ALR H2O2 inh	ERp5 block
CN(C)c1ccc(C(O)P(=O)(OC2CCCCC2)OC2CCCCC2)cc1 (centres undefined)	-1	13	-11	4	97*	0
CCc1ccc(NC(=O)N(CCCN2CCOCC2)C(C)c2cc3cccc(OC)c3o2)cc1 (centres undefined)	5	2	37*	4	-6	-1
Cc1ccc(S(=O)(=O)N(C)C[C@@H]2Oc3ccc(NC(=O)CCC(F)(F)F)cc3C(=O)N([C@@H](C)CO)C[C@H]2C)cc1	6	.	.	1	.	2
COc1ccc(C2=Nc3ccccc3NC(=O)C2N(C(=O)c2cnc(C)cn2)c2ccc(N3CCOCC3)cc2)cc1 (centres undefined)	4	.	22*	.	.	-1
Cc1ccc2nc(-c3cccc(Br)c3)c(Cc3cccc(Cl)c3)n2c1	6	.	-14	.	.	25*
CCOc1ccccc1NC(=O)CSc1nc2c(c(=O)n1C)SC(C)C2 (centres undefined)	2	-1	-2	3	25	3
COc1ccc(C(=O)NC(=S)NNC(=O)CNC(=O)C2CCCCC2)cc1	.	5	2	-2	99*	-2
C[C@H](CO)N1C[C@H](C)[C@@H](CN(C)S(=O)(=O)c2cccs2)Oc2ccc(NC(=O)Cn3cnnn3)cc2CC1=O	-1	.	.	.	.	0
CC(=O)C1=C(O)C(=O)N(c2ccc(O)cc2)C1c1ccc([N+](=O)[O-])cc1 (centres undefined)	7	2	17	-2	82*	-2
CC(C)(C)OC(=O)N1CCC[C@H]1C(=O)N/N=C/c1cccc2cccnc12	.	-1	-4	91*	2	2
CCN(CC)CCNC(=O)c1cc2c(-c3ccc(Cl)cc3)nn(C)c2s1	-9	-3	0	26	.	1
O=C1Nc2ccccc2N=C(c2ccccc2)c2ccccc21	8	17	-1	.	83*	1
COCCOC(=O)/C(=C/c1ccc(OC(=O)c2ccccc2)cc1)C(C)=O	5	-1	-2	-17	95*	.
O=C(C[C@@H]1C[C@@H]2c3cc(NS(=O)(=O)c4ccc(F)cc4)ccc3O[C@@H]2[C@H](CO)O1)NCc1ccncc1	1	.	.	4	.	9
COc1ccc(C2NC(=O)CS2)cc1OC (centres undefined)	3	8	-13	1	98*	.
Cc1ccc(C(=O)N/C(=C\c2cccs2)C(=O)NCCCn2ccnc2)cc1	.	2	3	2	-5	.
O=C(Nc1ccccc1N1CCOCC1)c1cc(F)cc(F)c1	6	-7	-6	-6	.	2
CC1=CC(C)(C)Nc2ccc(OC(=O)CN3C(=O)CCC3=O)cc21	0	-2	5	-2	99*	.
CS(=O)(=O)c1ccc(C(=O)Nc2cccc(-c3nc4ccccc4[nH]3)c2)cc1	5	11	-8	3	99*	5
Cc1ccc(S(=O)(=O)Nc2ccc3c(c2)C(=O)N([C@H](C)CO)C[C@H](C)[C@H](CN(C)C)OCCCC[C@H](C)O3)cc1	0	.	.	28	.	-4
CC(C)CC#Cc1ccc([C@H]2[C@H](CO)N3C(=O)CN(S(=O)(=O)c4ccccc4)C[C@@H]23)cc1	.	.	.	.	.	-20
Clc1ccc(NCc2cccnc2)cc1	4	0	-14	2	99*	1
C[C@H](CO)N1C[C@H](C)[C@@H](CN(C)C(=O)C2CCC2)Oc2ncc(-c3cccnc3)cc2C1=O	1	.	.	3	.	2
C[C@H](CO)N1C[C@H](C)[C@@H](CN(C)C)Oc2ccc(NC(=O)C3CC3)cc2C1=O	-3	.	.	.	.	-6
CCOC(=O)c1cc(-c2ccccc2)sc1NC(=O)C(C)C	.	4	4	-11	-7	4

Assay outcomes from PubChem BioAssay.
